8 molecules from PubChem BioAssay (Tox21) can be followed below.

Unmarked numbers belong to inactive results. Records with an inconclusive call do not appear. Calls of active or inactive are those of the source. Unless noted, calls come from the whole dose curve; as a rule, active = well fitted curve in the direction sought with a large enough effect in the repeat runs; inconclusive = weak or mixed curves; inactive = no such curve, though single readings can be large; an effect the other way counts as inactive or inconclusive.

The nature of experiment [1]: qHTS assay for small molecule agonists of the p53 signaling pathway (AID 651631; calls by dose curve; note: nearly all actives have a fitted effect of over 15% in size; note: potency is the fitted concentration of half-maximal effect). An outline of the steps: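 Agonist mode screen using a stably integrated beta-lactamase gene under p53 response elements in HCT-116 cells. Compound exposure lasts 16 h at 37 °C; fluorescence intensity is measured following 2 h FRET substrate loading.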
Background: In qHTS, concentration-response curves come from the screen itself.

The nature of experiment [2]: qHTS assay for small molecule agonists of the p53 signaling pathway - cell viability (AID 651633; calls by dose curve;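 note: p53RE-bla HCT reporter cells with a stable beta-lactamase p53 reporter; series mostly up to about 83 µM; nearly all actives have a fitted effect of over 30% in size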). An outline of the steps: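 p53RE-bla cells were treated with compound for 16 hours at 37 C. Cytotoxicity was then measured as CellTiter-Glo luminescence after 30 min at room temperature.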
Experiment [3] in a line: qHTS assay for small molecules that induce genotoxicity in human embryonic kidney cells expressing luciferase-tagged ATAD5 - cell viability (AID 651634; calls by dose curve; note: nearly all actives have a fitted effect of over 25% in size). The method in brief:
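Here HEK293T cells with the ATAD5 luciferase reporter are incubated with test compounds for 15.5 hr, and cytotoxicity is then gauged by measuring protease activity in live cells using fluorescence.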

Experiment [4] is described as follows: qHTS assay for small molecule disruptors of the mitochondrial membrane potential - cell viability (AID 720634; calls by dose curve;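 note: human HepG2 liver cancer cells; series mostly up to about 83 µM; nearly all actives have a fitted effect of over 20% in size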). An outline of the steps: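 Viability of HepG2 cells is scored from ATP content by luminescence; cells are exposed to compound for 1 hr at 37 C and 5% CO2, then dosed with m-MPI dye before the CellTiter-Glo reagent.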
Experiment [5] in a line: qHTS assay to test for compound auto fluorescence at 590 nm (red) in HepG2 cells (AID 720674). An outline of the steps: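 Fluorescence at 590 nm emission following 540 nm excitation was recorded from HepG2 wells one hour after compound transfer, with DMSO-only wells as vehicle and Rose Bengal sodium equivalency as the scale.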
The nature of experiment [6]: qHTS assay to test for compound auto fluorescence at 535 nm (green) in HepG2 cells (AID 720675).
Experiment [7] is described as follows: qHTS assay to test for compound auto fluorescence at 460 nm (blue) in HEK293 cells (AID 720678). The method in brief: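 Triamterene serves as the blue fluorophore standard. Compound signal at 405/460 nm is read in HEK293 wells (2,000 cells, 10% dialyzed FBS) after overnight treatment at 37C.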
The nature of experiment [8]: qHTS assay to test for compound auto fluorescence at 535 nm (green) in HEK293 cells (AID 720680).
Experiment [9] in a line: qHTS assay to test for compound auto fluorescence at 460 nm (blue) in HEK293 cell free culture (AID 720681). An outline of the steps: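 Compounds were added to cell-free DMEM with 10% FBS and fluorescence read directly. The blue channel used 405 nm excitation and 460 nm emission, with triamterene as the reference fluorophore.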
Experiment [10] is described as follows: qHTS assay to test for compound auto fluorescence at 535 nm (green) in HEK293 cell free culture (AID 720682). The method in brief: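 No cells present: wells hold DMEM supplemented with 10% FBS, into which compound or vehicle is pinned. Green emission is then recorded (485 nm excitation, 535 nm emission) and scaled to fluorescein.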
The nature of experiment [11]: qHTS assay to test for compound auto fluorescence at 590 nm (red) in HEK293 cell free culture (AID 720683). The method in brief:
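Cell-free wells of DMEM with 10% FBS received compound, and intrinsic fluorescence was read at excitation/emission 540/590 nm. Values expressed as equivalence to Rose Bengal sodium.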

Experiment [12] can be described thus: qHTS assay to test for compound auto fluorescence at 590 nm (red) in HepG2 cell free culture (AID 720684). The method in brief: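 Rose Bengal sodium served as the reference for red signal. Test compounds were dispensed into serum-containing MEM (10% FBS) without cells, and plates were read at 540/590 nm.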
The nature of experiment [13]: qHTS assay to test for compound auto fluorescence at 460 nm (blue) in HepG2 cell free culture (AID 720685). The method in brief: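 Cell-free plates of MEM plus 10% FBS received 23 nL compound or DMSO vehicle; blue-channel (405/460 nm) intensity scored against triamterene as reference fluorophore.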
Experiment [14] is described as follows: qHTS assay to test for compound auto fluorescence at 535 nm (green) in HepG2 cell free culture (AID 720686).
Experiment [15] is described as follows: qHTS assay to test for compound auto fluorescence at 460 nm (blue) in HepG2 cells (AID 720687). The method in brief:
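HepG2 cells in MEM with 10% FBS, attached overnight at 37 C, were exposed to compound or DMSO for 1 hr at 37 C, 5% CO2. Blue fluorescence was read at 405/460 nm, with triamterene as reference fluorophore.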

The target of experiment [16] is Glucocorticoid receptor (Homo sapiens) (UniProt P04150). Nature of the experiment: qHTS assay to identify small molecule agonists of the glucocorticoid receptor (GR) signaling pathway (AID 720691; active = well fitted activation curve with a large enough effect in the signal ratio in the repeat runs, not every such curve was filed as active; the % refers to the signal ratio). The method in brief:
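Compounds in DMSO, alongside positive controls, were added to GR-bla HeLa reporter cells and incubated 18 h at 37 C; GRE-driven beta-lactamase was detected by fluorescence after 2 h with FRET substrate at room temperature.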

Experiment [17] in a line: qHTS assay to test for compound auto fluorescence at 590 nm (red) in HEK293 cells (AID 720679). An outline of the steps: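 We plated HEK293 cells in 10% dialyzed FBS medium, let them adhere for 4-5 hr, then added 23 nL compound. Overnight at 37C and 5% CO2 preceded fluorescence measurement at 540/590nm.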
The target in experiment [18] is Glucocorticoid receptor (Homo sapiens) (UniProt P04150). Nature of the experiment: qHTS assay to identify small molecule antagonists of the glucocorticoid receptor (GR) signaling pathway (AID 720692; active = well fitted inhibition curve with a large enough effect in the signal ratio in the repeat runs, not every such curve was filed as active; the % refers to the signal ratio). An outline of the steps: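 In a 1536-well cell format, compounds were added 4 h after seeding GR-bla HeLa cells, together with dexamethasone at 5 nM final; reporter activity was measured by FRET-substrate fluorescence following 18 h at 37 C.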
Sequence of Glucocorticoid receptor (Homo sapiens) (P04150 whole entry, looked up): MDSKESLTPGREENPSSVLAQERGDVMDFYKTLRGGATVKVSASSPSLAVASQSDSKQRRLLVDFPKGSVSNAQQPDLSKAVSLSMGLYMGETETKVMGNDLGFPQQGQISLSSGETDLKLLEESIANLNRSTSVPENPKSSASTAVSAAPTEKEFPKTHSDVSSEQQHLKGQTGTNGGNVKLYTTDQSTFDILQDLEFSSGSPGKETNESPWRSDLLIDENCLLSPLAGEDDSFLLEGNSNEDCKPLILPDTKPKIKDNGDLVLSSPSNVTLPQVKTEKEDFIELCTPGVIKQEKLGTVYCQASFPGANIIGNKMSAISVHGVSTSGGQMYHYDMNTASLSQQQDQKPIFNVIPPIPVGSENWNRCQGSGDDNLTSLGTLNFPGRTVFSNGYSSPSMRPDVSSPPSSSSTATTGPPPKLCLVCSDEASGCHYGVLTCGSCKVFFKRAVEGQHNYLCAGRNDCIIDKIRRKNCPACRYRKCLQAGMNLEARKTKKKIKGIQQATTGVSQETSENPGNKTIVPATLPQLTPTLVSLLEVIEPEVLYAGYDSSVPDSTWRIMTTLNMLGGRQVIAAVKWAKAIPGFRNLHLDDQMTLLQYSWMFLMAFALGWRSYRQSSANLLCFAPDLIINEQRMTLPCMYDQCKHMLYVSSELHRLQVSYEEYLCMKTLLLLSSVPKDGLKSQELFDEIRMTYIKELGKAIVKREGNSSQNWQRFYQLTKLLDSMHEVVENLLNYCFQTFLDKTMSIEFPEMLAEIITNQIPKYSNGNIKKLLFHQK

A short description of experiment [19]: qHTS assay for small molecule disruptors of the mitochondrial membrane potential (AID 720635). An outline of the steps:
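HepG2 cells exposed to compound 1 hr at 37C, then Mito-MPS dye 30 min. Ratio read of aggregate (540/590 nm) versus monomer (490/535 nm) fluorescence.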

On to `Nc1ccc2ccccc2c1S(=O)(=O)O`, for which the Potency entry in experiment [1], in experiment [2], in experiment [3], in experiment [4] and in experiment [16] was “inactive” each time. For the same molecule, the call in experiment [5], in experiment [6], in [7], in experiment [8], in experiment [9] and in experiment [10] was inactive. Besides, the result in experiment [11], in [12], in experiment [13], in experiment [14] and in experiment [15] was inactive.

Take `CO[Si](C)(C)OC`: the Potency entry in experiment [1], in [2], in experiment [3], in experiment [4], in [16] and in experiment [18] was “inactive” throughout. Further, the call in [5], in experiment [7], in experiment [17], in experiment [9], in [10] and in experiment [11] was inactive. Further, the result in experiment [12], in [13], in [14] and in [15] was inactive.

As for `FC(F)(F)C(F)(F)C(F)(F)C(F)(F)C(F)(F)C(F)(F)C(F)(F)C(F)(F)Br`, the Potency result in experiment [1], in [2], in experiment [3], in experiment [4], in experiment [19] and in experiment [16] was “inactive” each time. Moreover, the Potency result in [18] was “inactive”. Moreover, the result in [5], in experiment [6], in experiment [7], in [9], in experiment [10] and in experiment [11] was inactive. Further, the molecule was called inactive in experiment [12], in experiment [14] and in experiment [15].

Take `CC[C@H]1CC[C@H](NCc2cc3c(cc2OC)[C@H]2C[C@H]2C(=O)N3C)[C@H](c2ccccc2)N1`: the Potency in [1] is 6.86 µM (active). Also, the Potency entry in experiment [2], in experiment [4], in experiment [16] and in experiment [18] was “inactive” in each case. For the same molecule, the result in [5], in [7], in [17], in experiment [8], in experiment [9] and in experiment [10] was inactive. Further, the result in experiment [11], in experiment [12], in experiment [14] and in experiment [15] was inactive.

With `COC(=O)c1ccc(OC)cc1`, the Potency entry in experiment [1], in experiment [2], in experiment [3], in [19], in [16] and in [18] was “inactive” throughout. Moreover, the molecule was classed as inactive in experiment [5], in experiment [7], in [17], in [8], in experiment [9] and in [10]. Besides, the outcome in [12], in experiment [13], in [14] and in [15] was inactive.

Turning to `CCOC(=O)NCCC[Si](OCC)(OCC)OCC`, the Potency entry in experiment [1], in [2], in experiment [3], in [4] and in experiment [16] was “inactive” each time. The molecule was classed as inactive in experiment [5], in [6], in [7], in [17], in [8] and in [9]. Besides, the call in [10], in experiment [11], in experiment [13], in experiment [14] and in experiment [15] was inactive.

As to `C=CCCCCCCCCO`, the Potency entry in experiment [1], in experiment [2], in experiment [3], in [4], in experiment [16] and in experiment [18] was “inactive” throughout. Also, the molecule was called inactive in experiment [5], in experiment [6], in experiment [7], in [17], in experiment [8] and in [9]. The molecule was called inactive in experiment [10], in experiment [12], in [13], in [14] and in [15].

`OCCN(CCO)CCN(CCO)CCO`: the Potency result in experiment [1], in experiment [2], in experiment [3], in experiment [16] and in experiment [18] was “inactive” each time. Besides, the result in experiment [5], in experiment [6], in experiment [7], in experiment [17], in [8] and in [9] was inactive. For the same molecule, the result in [10], in experiment [11], in experiment [12], in [13], in experiment [14] and in experiment [15] was inactive.
